# High-throughput results deposited in PubChem by several laboratories.
# PfHsp90 set2 – growth inhibition of PfHsp90-expressing yeast, primary screen, antimalarial PfHsp90 inhibitor project, S. cerevisiae, BacTiter-Glo luminescence, single point, set 2. inhibition, % at 9.4 µM. BacTiter-Glo ATP, 48 h; yeast lacking PDR1 and PDR3 efflux regulators. 0.32% of 310,000 active;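 active = every replicate shows inhibition above about 80%, whatever the replicate mean, limit read from the data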;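 also: 0% = DMSO neutral controls and 100% = 20 µM radicicol positive controls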
# SKKanGAS inh – S. pyogenes SKKanGAS growth inhibitors in kanamycin, primary screen, streptokinase expression inhibitor project, SKKanGAS strain, BacTiter-Glo luminescence. 1.3% of 300,000 active. AID 1662, 2009. 6 h. inhibition, % at 7.5 µM;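 active = mean replicate score, as percent of positive control median, at least 50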;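 also: strain carries kanamycin resistance gene driven by streptokinase promoter and grows in 40 µg/ml kanamycin; loss of luminescence reflects streptokinase promoter inhibition or plain growth inhibition; 0% = median of DMSO wells and 100% = positive control at its reference dose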
# tim23-1 inh – growth inhibitors of tim23-1 mutant yeast, primary screen, luminescence, uHTS; S. cerevisiae tim23-1 growth, BacTiter-Glo luminescence, 24 h; inhibition, % at 20 µM; 1.3% of 330,000 active; AID 463212, 2010;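 active = growth inhibition of the mutant yeast at or above 50%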;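 also: temperature-sensitive mutant grown at 25 °C; plate controls were DMSO-treated mutant yeast for no effect and medium wells lacking yeast for full effect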
# TIM10 inh – growth inhibitors of isogenic TIM10 control yeast, primary screen, counter-screen for tim10-1 yeast inhibitor project, luminescence, uHTS | S. cerevisiae TIM10 strain growth, BacTiter-Glo luminescence, 24 h | inhibition, % at 10 µM | 1.4% of 330,000 active | AID 463195, 2010;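 active = inhibition of 40% or more at the single tested concentration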;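 also: wild-type TIM10 isogenic control strain grown at permissive 25 °C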
# tim10-1 inh – growth inhibitors of tim10-1 mutant yeast, primary screen, luminescence, uHTS; inhibition, % at 20 µM; 2.2% of 330,000 active; S. cerevisiae tim10-1 ts strain growth, BacTiter-Glo, 24 h;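 active = inhibition of at least 40%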;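 also: mutant grown at 25 °C; 0% = DMSO wells with yeast and 100% = wells holding no yeast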
# tim10-1 confirm – growth inhibitors of tim10-1 mutant yeast, confirmation, single concentration, luminescence, S. cerevisiae; shares compounds with tim10-1 inh; 56% of 7,400 active; inhibition, % at 20 µM; S. cerevisiae tim10-1 ts strain growth, BacTiter-Glo, 24 h; AID 463213, 2010;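 active = inhibition of yeast growth at or above a set limit in either of two repeat tests at 20 µM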;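 also: tim10-1 mutant grown at permissive 25 °C to find synthetic lethal compounds; 0% = DMSO yeast wells and 100% = medium wells without yeast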
# tim10 confirm – growth inhibitors of wild-type TIM10 yeast, confirmation, counter-screen for tim10-1 synthetic lethality project, single concentration, luminescence, S. cerevisiae; shares compounds with TIM10 inh; S. cerevisiae tim10 strain growth, BacTiter-Glo luminescence, 24 h; inhibition, % at 10 µM; 63% of 4,600 active;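 active = inhibition of yeast growth at or above a set limit in either of two replicates at 10 µM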;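 also: this counterscreen used the strain with wild-type TIM10; 0% = yeast with DMSO and 100% = medium wells lacking yeast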
# tim23-1 confirm – tim23-1 mutant yeast growth inhibitors, confirmation, luminescence, single concentration; S. cerevisiae tim23-1 growth, BacTiter-Glo luminescence, 24 h; shares compounds with tim23-1 inh; 83% of 4,400 active; inhibition, % at 20 µM;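 active = inhibition above about 39% in either of two replicate wells at 20 µM, limit read from the data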;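 also: temperature-sensitive tim23-1 mutant grown at 25 °C; 0% = DMSO wells with yeast and 100% = medium wells without yeast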
# An asterisk follows results filed as active; . = no result given; + = active, no number. This is a sample that favours compounds with a hit; in the whole collection about 4.4% have one here.
SMILES,PfHsp90 set2,SKKanGAS inh,tim23-1 inh,TIM10 inh,tim10-1 inh,tim10-1 confirm,tim10 confirm,tim23-1 confirm
COCCCNC(=O)c1c(NC(=O)c2ccco2)n(Cc2ccccc2)c2nc3ccccc3nc12,24.6,27.5,11.9,25.8,19.8,.,.,.
CCC(=NCc1ccco1)c1c(O)n(C2CCCCC2)c(=O)[nH]c1=O,7.7,0.4,42.0,40.2*,34.3,.,23.9,.
O=C1NC(=O)C(=Cc2ccc(-c3ccc(Cl)cc3)o2)C(=O)N1,22.8,-2.4,53.7*,20.1,45.4*,7.6,.,55.3*
CC(C#N)CCC#N (centres undefined),-6.9,.,-12.3,-3.5,-14.3,.,.,.
CNc1ccc2oc(C[C@H]3O[C@@]4(CC[C@H]3C)O[C@H]([C@H](C)C(=O)c3ccc[nH]3)[C@H](C)C[C@H]4C)nc2c1C(=O)O,111.4*,106.5*,53.8*,-20.0,56.0*,29.0,.,36.6
O=c1cccc2n1CC1CC2CN(c2ncnc3c2cnn3-c2ccc(Cl)cc2)C1 (centres undefined),-6.7,-1.1,35.3,44.0*,39.8,.,9.9,.
CCOC(=O)C(O)(c1ccc(NC(=O)c2ccc(Cl)c(Cl)c2)cc1)C(F)(F)F (centres undefined),-8.8,-6.4,57.4*,38.6,42.9*,34.1*,.,49.9*
CCOC(=O)C(O)(c1ccc(N(C)C(=O)COc2ccccc2)cc1)C(F)(F)F (centres undefined),-8.6,-2.5,14.2,-2.1,17.8,.,.,.
Cc1cc(C=C2C(=O)NC(=S)NC2=O)c(C)n1C1CCCC1,-9.7,-8.5,55.3*,46.2*,38.4,.,45.0*,54.8*
Cc1ccc(N2C(=O)CC(=O)NC2=O)c(C)c1,4.5,-6.2,-10.1,5.0,-4.4,.,.,.
C=CCN1C(=O)c2ccccc2Sc2ccc(C(=O)N3CCC4(CC3)OCCO4)cc21,.,6.7,12.3,18.9,20.3,.,.,.
Cc1nc2c(=O)n(C)c(=O)nc-2n(C)n1,7.0,78.0*,54.3*,23.8,42.5*,22.5,.,63.0*
CN1/C(=C\C=C\C2=[N+](C)c3ccc4ccccc4c3C2(C)C)C(C)(C)c2ccccc21,.,.,85.5*,74.2*,76.7*,56.5*,80.3*,79.2*
N#CC[N+]1(CCCNP2(=O)C=C(c3ccccc3)OC(c3ccccc3)=C2)CCOCC1,-3.4,1.0,7.6,1.0,8.6,.,.,.
CCn1c(O)c(C=Nc2ccc(S(N)(=O)=O)cc2)c(=O)n(CC)c1=S,5.2,-3.0,9.7,2.2,9.9,.,.,.
Cc1cc(OC(C)C(=O)NCc2ccncc2)c2c3c(c(=O)oc2c1)CCCC3 (centres undefined),-1.0,1.5,6.5,13.3,4.8,.,.,.
COc1ccccc1-n1c(-c2ccccc2)nc2ccccc2c1=O,1.9,8.5,25.2,-4.2,9.7,.,.,.
CN(C)C(=O)O/N=C(\N)COc1ccc(C(C)(C)C)cc1,12.8,-14.7,58.8*,72.7*,13.9,.,81.0*,53.8*
Nc1c2c(nc3sc4c(c13)CCCC4)CCCCC2,12.0,0.4,19.2,4.0,-12.0,.,.,.
Cn1cnc(CCN)c1,-18.2,-0.6,3.4,40.4*,22.5,.,23.1,.
COC(=O)C1=C(c2ccc(-c3ccccc3)c(F)c2)C[C@@H]2CC[C@H]1N2C(=O)NCCOc1ccccc1,-9.8,.,27.6,9.9,11.1,.,.,.
CC(C)CN(CC(C)C)C(=O)C1C2c3ccccc3C(c3ccccc32)C1C(=O)O (centres undefined),-0.8,.,.,.,.,.,.,.
CCOC(=O)c1ccc(N2C(=O)CC(N3CCC(C#N)(c4ccccc4)CC3)C2=O)cc1 (centres undefined),12.2,6.3,41.8,41.8*,38.3,.,32.9*,.
Nc1c2c(nc3sc4c(c13)CCCC4)CCCC2,1.5,7.1,49.2,47.8*,24.3,.,38.0*,.
CC1(C)C[C@H]2C=C(C=O)[C@]3(C=O)C[C@]3(C)[C@H]2C1,.,-0.1,-55.8,49.8*,-4.6,.,61.3*,.
SMILES,PfHsp90 set2,SKKanGAS inh,tim23-1 inh,TIM10 inh,tim10-1 inh,tim10-1 confirm,tim10 confirm,tim23-1 confirm
COc1cccc(C2(C#N)CCN(C)CC2)c1,.,-1.7,0.8,-2.4,10.0,.,.,.
Cc1ccc2cc(C=C(C#N)C#N)c(Cl)nc2c1,10.8,2.1,79.9*,46.2*,48.2*,30.9*,-8.2,76.0*
CN(c1ccc(OCC(=O)N2CCN(C/C=C/c3ccccc3)CC2)cc1)S(=O)(=O)c1cccs1,-14.4,-8.4,11.0,-5.3,2.8,.,.,.
COc1ccc(C(=O)OC2CC3CCC(C2)[N+]3(C)[O-])cc1OC (centres undefined),-1.4,0.2,-8.8,7.3,-2.8,.,.,.
CCn1nc(-c2ccccc2)nc2c(=O)n(C)c(=O)nc1-2,107.3*,94.9*,85.2*,95.7*,79.9*,83.1*,97.4*,82.7*
O=c1[nH]c(O)c(/C=C2/C=CC(c3cc(Cl)ccc3Cl)=N2)c(=O)[nH]1,-10.6,-7.7,53.6*,51.7*,32.0,.,51.7*,58.6*
CC(=O)OC1N=C(c2ccccc2Cl)c2cc(Br)ccc2N(C)C1=O (centres undefined),6.4,-2.7,6.7,9.9,12.0,.,.,.
CCCCCCCCn1sccc1=O,+,.,65.2*,53.8*,-129.1,.,57.8*,-91.5
O=C1/C(=C\c2ccc(Cl)c(Cl)c2)N2CCC1CC2,-3.9,-1.8,52.4*,11.3,42.4*,23.0,.,35.2
CC(C)(C)c1ccc(O)c(N=Cc2c(O)ccc3ccccc23)c1,-15.2,86.7*,51.5*,36.5,14.2,.,.,54.4*
C=C(C)C(Cc1c(OC)ccc(C(=O)/C=C/c2ccc(O)cc2)c1O)OO (centres undefined),.,.,75.2*,45.8*,43.8*,64.8*,69.2*,76.4*
COC(=O)C(O)(c1ccc(N=Cc2ccccc2O)c(C)c1)C(F)(F)F (centres undefined),-38.0,-0.6,4.7,-6.9,-2.4,.,.,.
Cc1cc([N+](=O)[O-])c2ccccc2[n+]1[O-],108.2*,-0.1,79.0*,86.8*,67.9*,61.0*,86.7*,63.8*
CC1=Nc2ccccc2/C1=C/c1c(O)[nH]c(=O)[nH]c1=O,17.7,-3.0,1.5,0.1,-10.7,.,.,.
Clc1ccc(C(c2ccc(Cl)cc2)n2cc[n+](CC(OCc3ccc(Cl)cc3Cl)c3ccc(Cl)cc3Cl)c2)cc1 (centres undefined),107.4*,.,88.4*,84.7*,92.9*,89.8*,-8.6,76.6*
Cc1ccccc1[N+](=O)[O-],7.6,.,13.3,-0.9,5.0,.,.,.
